Measurements from PubChem BioAssay (EPA / NIEHS).
The source made the active and inactive calls. Rule for the calls: active = hit-call score of the fitted dose curve at least 0.9, where 1 is the maximum; inactive = score below 0.9.

Key:
[1] = ATG_CRE_CIS: Attagene CIS-FACTORIAL HepG2 Assay for human cAMP Responsive Element (CRE) binding protein 3 (AID 2282926); conditions: HepG2 CRE cis-reporter, Attagene multiplexed mRNA; actives raise or lower the signal
Outline: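 Assay format: transient reporter transfection of HepG2, 24 h treatment, total RNA isolation with DNase I step. Reporter abundance read by fluorescence after PCR and capillary separation; DMSO-normalised gain or loss fitting.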

[2] = molecular target: CCAAT/enhancer-binding protein beta (Homo sapiens) (UniProt P17676); experiment: ATG_C_EBP_CIS: Attagene CIS-FACTORIAL HepG2 Assay for human CCAAT/Enhancer Binding Protein (C/EBP) beta (AID 2282927); conditions: HepG2 Attagene cis-factorial transcription factor reporter; actives raise or lower the signal
Outline: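 HepG2 transiently transfected with multiplexed reporter units under cis-regulatory promoters reporting endogenous C/EBPb activity. After 24 h exposure, reporter mRNA assayed by RT-PCR, fluorescent labelling, HpaI digestion and capillary electrophoresis; bidirectional fitting versus DMSO.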

[3] = molecular target: Aryl hydrocarbon receptor (Homo sapiens) (UniProt P35869); experiment: ATG_Ahr_CIS: Attagene CIS-FACTORIAL HepG2 Assay for human Aryl Hydrocarbon Receptor (Ahr) (AID 2282930); conditions: HepG2 AhR cis-factorial reporter transcription; actives raise or lower the signal
Outline: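 HepG2 cells transiently transfected with cis-element-driven multiplexed reporter units; endogenous AhR activity read as reporter mRNA 24 h after dosing, via RT-PCR, 6-FAM labelling, HpaI digestion and capillary electrophoresis. Bidirectional fit relative to DMSO.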

[4] = ATG_AP_1_CIS: Attagene CIS-FACTORIAL HepG2 Assay for human Activator Protein 1 (AP-1) (AID 2282931); conditions: HepG2 Attagene cis-factorial AP-1 reporter mRNA; actives raise or lower the signal
Outline: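 Multiplexed HepG2 reporter assay, 24 h dosing. mRNA induction detected by RT-PCR plus capillary electrophoresis. Activity fitted in both directions against DMSO.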

[5] = ATG_AP_2_CIS: Attagene CIS-FACTORIAL HepG2 Assay for human Activator Protein 2 (AP-2) (AID 2282932); conditions: HepG2 AP-2 cis-reporter, Attagene transcription factor profiling; actives raise or lower the signal
Outline: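 Read-out: fluorescent reporter mRNA via RT-PCR and capillary electrophoresis, 24 h post-dose in transiently transfected HepG2. Endogenous factors drive cis-promoter reporters; gain or loss of signal fitted bidirectionally against DMSO.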

[6] = ATG_BRE_CIS: Attagene CIS-FACTORIAL HepG2 Assay for human Bone Morphogenetic Protein (BMP) Response Element (BRE) (AID 2282933); conditions: HepG2 BMP response element reporter, Attagene transcription factor profiling; actives raise or lower the signal
Outline: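 HepG2 cells transiently transfected with multiplexed cis-element reporter units were dosed with chemical for 24 h. Reporter mRNA was measured by RT-PCR with fluorescent labelling, HpaI digestion and capillary electrophoresis; bidirectional fitting relative to DMSO.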

[7] = molecular target: Retinoic acid receptor alpha (Homo sapiens) (UniProt P10276); experiment: ATG_DR5_RAR_CIS: Attagene CIS-FACTORIAL HepG2 Assay for human Retinoic Acid Receptor Alpha (RARE), DR5 submotif (AID 2282934); conditions: HepG2 Attagene cis-factorial RARE DR5 reporter, mRNA; actives raise or lower the signal;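 for AC50: reporter responds to endogenous RAR alpha beta and gamma in HepG2 not RARA alone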
Outline: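 HepG2 cells transiently transfected with multiplexed reporter units; DR5 cis-element drives reporter through endogenous transcription factors. After 24 h dosing, reporter mRNA quantified by RT-PCR, fluorescent labeling, HpaI digestion and capillary electrophoresis; bidirectional fitting versus DMSO.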

[8] = molecular target: Transcription factor E2F1 (Homo sapiens) (UniProt Q01094); experiment: ATG_E2F_CIS: Attagene CIS-FACTORIAL HepG2 Assay for human E2F Transcription Factor 1 (AID 2282935); conditions: HepG2 Attagene cis-reporter, E2F reporter RNA transcripts; actives raise or lower the signal
Outline: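 Transient MRTU transfection of HepG2; 24 h compound exposure; RNA → oligo(dT) RT → PCR → FAM label → HpaI cut → CE fluorescence. Gain/loss of signal fit against DMSO.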

[9] = ATG_E_Box_CIS: Attagene CIS-FACTORIAL HepG2 Assay for human Enhancer Box (E-box) (AID 2282936); conditions: HepG2 E-box cis-reporter transcription, actives raise or lower the signal
Outline: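 Transiently transfected HepG2, endogenous TF-driven reporters, 24 h dosing. Readout: RT-PCR plus capillary electrophoresis of fluorescent reporter fragments. Gain or loss of signal fitted bidirectionally against DMSO baseline.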

[10] = ATG_M_61_CIS: Attagene CIS-FACTORIAL HepG2 Assay for M61 Transcription Factor (Internal Marker) (AID 2282937); conditions: HepG2 Attagene CIS-FACTORIAL M61 internal marker reporter; actives raise or lower the signal
Outline: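 Endogenous transcription factor activity in HepG2 is read through transiently transfected cis-element reporter units. After 24 h dosing, RNA undergoes reverse transcription, PCR and primer extension with 6-FAM before capillary electrophoresis; DMSO-referenced bidirectional fit.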

[11] = ATG_EGR_CIS: Attagene CIS-FACTORIAL HepG2 Assay for human Early Growth Response 1 (EGR1) (AID 2282938); conditions: HepG2 Attagene CIS-FACTORIAL EGR reporter mRNA; actives raise or lower the signal
Outline: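 Activity is taken as induction or loss of reporter mRNA versus DMSO, fitted bidirectionally. Transcripts from cis-regulated reporter units in transiently transfected HepG2 were measured after 24 h by RT-PCR with capillary electrophoresis.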

[12] = ATG_M_19_CIS: Attagene CIS-FACTORIAL HepG2 Assay for M19 Transcription Factor (Internal Marker) (AID 2282939); conditions: HepG2 Attagene CIS-FACTORIAL M19 internal marker reporter; actives raise or lower the signal
Outline: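 HepG2 cells transiently transfected with cis-regulated multiple reporter transcription units were dosed for 24 h; reporter mRNA was quantified by RT-PCR, 6-FAM primer-extension labelling, HpaI digestion and capillary electrophoresis, with bidirectional fitting against DMSO baseline.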

[13] = ATG_ERE_CIS: Attagene CIS-FACTORIAL HepG2 Assay for Estrogen Response Element (ERE) (AID 2282940); conditions: HepG2 ERE cis-reporter, Attagene RNA transcript; actives raise or lower the signal
Outline: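 HepG2 cells transiently transfected with cis-promoter-driven multiplexed reporter transcription units report endogenous TF activity. After 24 h compound exposure, reporter mRNA is quantified by RT-PCR with capillary electrophoresis fluorescence; bidirectional fitting versus DMSO baseline.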

[14] = ATG_Ets_CIS: Attagene CIS-FACTORIAL HepG2 Assay for human Erythroblast Transformation Specific (ETS) (AID 2282941); conditions: HepG2 ETS cis-reporter transcription, actives raise or lower the signal
Outline: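 RT-PCR/capillary electrophoresis fluorescence read-out of reporter mRNA; HepG2 transient multi-reporter transfection; 24 h compound exposure; gain or loss of signal fitted bidirectionally relative to DMSO.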

[15] = molecular target: Hepatocyte nuclear factor 3-beta (Homo sapiens) (UniProt Q9Y261); experiment: ATG_FoxA2_CIS: Attagene CIS-FACTORIAL HepG2 Assay for human Forkhead box A2 (FOXA2) (AID 2282942); conditions: HepG2 cis-reporter transcription factor activity, 24 h; actives raise or lower the signal
Outline: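 Reporter transcript induction is measured by fluorescence after capillary electrophoresis of RT-PCR products from HepG2 cells exposed 24 h. Cis-regulated reporter units report endogenous factor activity; curves fitted both directions against DMSO.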

[16] = ATG_FoxO_CIS: Attagene CIS-FACTORIAL HepG2 Assay for human Forkhead box O (FoxO) (AID 2282943); conditions: HepG2 Attagene cis-reporter, FoxO element, mRNA; actives raise or lower the signal
Outline: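 HepG2 cells transiently transfected with cis-element-driven reporter units report endogenous FoxO activity. After 24 h chemical exposure, reporter mRNA quantified by RT-PCR, fluorescent labeling, HpaI digestion and capillary electrophoresis; bidirectional fit versus DMSO.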

[17] = ATG_GATA_CIS: Attagene CIS-FACTORIAL HepG2 Assay for human GATA Binding Protein (AID 2282944); conditions: HepG2 GATA cis-element reporter, Attagene multiplex mRNA; actives raise or lower the signal
Outline: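 HepG2 cells transiently transfected with multiplexed cis-element reporter units reflecting endogenous transcription factor activity; reporter mRNA measured after 24 h dosing by RT-PCR, 6-FAM labeling, HpaI digestion and capillary electrophoresis. Bidirectional fitting versus DMSO baseline.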

[18] = ATG_GLI_CIS: Attagene CIS-FACTORIAL HepG2 Assay for human Zinc Finger Protein GLI1 (AID 2282945); conditions: HepG2, Attagene cis-factorial reporter mRNA, GLI element; actives raise or lower the signal
Outline: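 Transiently transfected HepG2 cells report endogenous transcription factor activity via cis-element-driven reporter units. After 24 h compound exposure, reporter mRNA was measured by RT-PCR with capillary electrophoresis; bidirectional fitting against DMSO baseline.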

[19] = ATG_DR4_LXR_CIS: Attagene CIS-FACTORIAL HepG2 Assay for human Liver X Receptor (LXR), DR4 submotif (AID 2282929); conditions: HepG2 Attagene DR4 cis-reporter, mRNA transcription; actives raise or lower the signal
Outline: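 Fluorescence intensity of labelled reporter cDNA fragments, separated by capillary electrophoresis, gives the signal. HepG2 cells bearing cis-regulated reporter constructs were treated 24 h; activity fitted bidirectionally relative to DMSO negative control.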

Measured: AC50

Chain of Retinoic acid receptor alpha (Homo sapiens) (P10276 whole entry, looked up): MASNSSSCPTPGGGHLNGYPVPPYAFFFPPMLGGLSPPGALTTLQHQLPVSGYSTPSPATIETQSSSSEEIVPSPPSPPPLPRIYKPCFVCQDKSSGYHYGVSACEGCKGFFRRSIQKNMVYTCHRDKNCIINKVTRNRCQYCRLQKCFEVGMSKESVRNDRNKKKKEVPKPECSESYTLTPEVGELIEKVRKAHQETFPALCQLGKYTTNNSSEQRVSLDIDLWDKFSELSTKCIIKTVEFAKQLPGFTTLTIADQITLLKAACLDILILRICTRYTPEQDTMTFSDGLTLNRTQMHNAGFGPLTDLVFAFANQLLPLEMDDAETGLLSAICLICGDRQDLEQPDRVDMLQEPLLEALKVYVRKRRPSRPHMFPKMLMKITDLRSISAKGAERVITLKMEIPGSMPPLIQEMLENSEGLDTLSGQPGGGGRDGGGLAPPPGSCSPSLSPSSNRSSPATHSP
Chain of Transcription factor E2F1 (Homo sapiens) (Q01094 whole entry, looked up): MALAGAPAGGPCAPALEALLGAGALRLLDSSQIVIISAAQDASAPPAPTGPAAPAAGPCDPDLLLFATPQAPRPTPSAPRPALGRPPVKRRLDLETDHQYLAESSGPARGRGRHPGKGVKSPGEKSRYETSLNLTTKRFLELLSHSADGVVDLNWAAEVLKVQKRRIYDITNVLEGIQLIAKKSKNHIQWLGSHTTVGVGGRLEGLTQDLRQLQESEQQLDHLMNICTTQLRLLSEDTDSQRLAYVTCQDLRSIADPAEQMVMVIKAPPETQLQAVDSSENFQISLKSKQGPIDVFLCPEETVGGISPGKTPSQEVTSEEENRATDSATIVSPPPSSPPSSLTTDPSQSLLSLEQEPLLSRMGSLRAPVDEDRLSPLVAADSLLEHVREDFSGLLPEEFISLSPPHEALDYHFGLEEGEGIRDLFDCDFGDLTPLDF
Chain of Hepatocyte nuclear factor 3-beta (Homo sapiens) (Q9Y261 whole entry, looked up): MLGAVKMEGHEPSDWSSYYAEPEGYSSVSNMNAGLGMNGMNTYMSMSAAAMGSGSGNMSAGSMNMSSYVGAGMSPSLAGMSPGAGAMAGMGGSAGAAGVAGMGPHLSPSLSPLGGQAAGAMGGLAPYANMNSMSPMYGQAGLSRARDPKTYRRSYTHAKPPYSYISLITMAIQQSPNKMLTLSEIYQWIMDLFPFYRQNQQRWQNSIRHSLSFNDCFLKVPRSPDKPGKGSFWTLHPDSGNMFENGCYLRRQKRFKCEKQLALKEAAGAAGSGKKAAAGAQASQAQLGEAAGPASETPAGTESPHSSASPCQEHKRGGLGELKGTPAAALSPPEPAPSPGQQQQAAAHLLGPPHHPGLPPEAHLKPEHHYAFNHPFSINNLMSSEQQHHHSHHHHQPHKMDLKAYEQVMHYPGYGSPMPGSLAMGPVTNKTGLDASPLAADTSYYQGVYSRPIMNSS
Chain of Aryl hydrocarbon receptor (Homo sapiens) (P35869 whole entry, looked up): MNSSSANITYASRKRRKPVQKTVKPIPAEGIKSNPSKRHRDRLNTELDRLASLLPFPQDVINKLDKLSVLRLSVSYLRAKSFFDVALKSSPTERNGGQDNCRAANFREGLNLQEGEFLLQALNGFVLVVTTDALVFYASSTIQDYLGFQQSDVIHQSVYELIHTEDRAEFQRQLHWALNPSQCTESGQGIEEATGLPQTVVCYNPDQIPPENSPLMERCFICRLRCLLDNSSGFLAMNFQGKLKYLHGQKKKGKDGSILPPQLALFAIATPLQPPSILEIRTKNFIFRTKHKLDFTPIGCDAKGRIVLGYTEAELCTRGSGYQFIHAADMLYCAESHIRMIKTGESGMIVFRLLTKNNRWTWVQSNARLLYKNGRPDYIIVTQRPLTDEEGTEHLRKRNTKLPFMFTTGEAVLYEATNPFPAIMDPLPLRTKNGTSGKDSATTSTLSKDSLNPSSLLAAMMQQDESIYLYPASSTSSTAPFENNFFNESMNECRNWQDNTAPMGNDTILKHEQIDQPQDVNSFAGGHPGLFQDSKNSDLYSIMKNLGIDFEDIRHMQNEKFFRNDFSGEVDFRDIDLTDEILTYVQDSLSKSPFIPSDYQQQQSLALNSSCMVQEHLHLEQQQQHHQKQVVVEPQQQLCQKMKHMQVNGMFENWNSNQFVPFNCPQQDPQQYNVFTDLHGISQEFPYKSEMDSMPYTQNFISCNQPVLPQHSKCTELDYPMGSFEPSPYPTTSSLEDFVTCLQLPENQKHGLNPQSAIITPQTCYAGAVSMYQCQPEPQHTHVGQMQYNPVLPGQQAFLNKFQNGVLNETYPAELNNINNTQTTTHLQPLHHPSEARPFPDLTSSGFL
Chain of CCAAT/enhancer-binding protein beta (Homo sapiens) (P17676 whole entry, looked up): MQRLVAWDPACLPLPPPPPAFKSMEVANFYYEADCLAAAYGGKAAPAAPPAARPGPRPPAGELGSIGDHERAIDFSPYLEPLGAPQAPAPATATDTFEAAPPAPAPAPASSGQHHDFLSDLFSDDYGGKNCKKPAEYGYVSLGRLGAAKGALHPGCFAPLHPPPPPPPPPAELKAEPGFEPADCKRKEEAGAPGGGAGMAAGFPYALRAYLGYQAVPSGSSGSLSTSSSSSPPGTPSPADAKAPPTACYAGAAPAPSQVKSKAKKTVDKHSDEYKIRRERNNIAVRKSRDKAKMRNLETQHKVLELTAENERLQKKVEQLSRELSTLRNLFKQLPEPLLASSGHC

CNC(=O)ON=C(SC)C(=O)N(C)C
active: [1] 17.4 µM | [4] 50 µM | [13] 15.7 µM
not listed: [19]
inactive: all other assays above

O=C(O)c1cc(Oc2ccc(C(F)(F)F)cc2Cl)ccc1[N+](=O)[O-]
not listed: [13] | [15]
inactive: all other assays above

CCNc1nc(Cl)nc(NC(C)(C)C#N)n1
not listed: [7] | [13] | [15]
inactive: all other assays above

COc1cc(OC)nc(Sc2cccc(Cl)c2C(=O)O)n1
not listed: [3] | [6] | [7] | [13] | [19]
inactive: all other assays above

O=c1ccc(=O)[nH][nH]1
not listed: [7] | [13] | [15]
inactive: all other assays above

CCCOCC(=Nc1ccc(Cl)cc1C(F)(F)F)n1ccnc1
active: [19] 1.39 µM | [7] 0.295 µM
not listed: [13] | [15]
inactive: all other assays above

C#CCC1=C(C)C(OC(=O)C2C(C=C(C)C)C2(C)C)CC1=O (centres undefined)
inactive: [8] | [10] | [12] | [14]
active: [1] 27.1 µM | [2] 21.7 µM | [3] 78.6 µM | [4] 37.1 µM | [5] 74.9 µM | [7] 9.92 µM | [9] 78.6 µM | [11] 50 µM | [16] 90.3 µM | [17] 77.1 µM | [18] 73.2 µM

CC(C)N(C(=O)SCC(Cl)=C(Cl)Cl)C(C)C
active: [1] 15.6 µM | [2] 10.8 µM | [7] 29.1 µM
not listed: [3] | [13] | [19]
inactive: all other assays above
